Measurements: ChEMBL document CHEMBL4513216, “Probing the Open Global Health Chemical Diversity Library for Multistage-Active Starting Points for Next-Generation Antimalarials” (ACS Infect Dis, 2020)
The whole screen tested about 69,000 compounds, of which about 8,600 (12%) showed an effect of 50% or more. For the sample, strong results were picked, then their nearest neighbours and some compounds at random.

What follows are compounds tested on Plasmodium berghei (assay: Screen against P. berghei liver stage (PbLuc), transformed with Luciferase, at 10uM). Conditions: tested at 10 uM.
Assay type: functional, HepG2

| SMILES | INHIBITION [%] |
| --- | --- |
| CCCC(C)CN1CCC(n2cc(CCCO)nn2)CC1 (stereo not drawn) | 13.7 |
| c1ccc(NCc2cnc3n2CCN(C2CCOC2)CC3)nc1 (stereo not drawn) | 81.2 |
| O=C(NCC1CC1)C1=NOC2(CCN(S(=O)(=O)Cc3ccccc3)C2)C1 (stereo not drawn) | 22.5 |
| CCCN1CCN(C(=O)CCn2nc(C(F)(F)F)c(Br)c2C)CC1 | 6.67 |
| O=C1C(NS(=O)(=O)c2ccc(F)c(F)c2)CCN1Cc1ccccc1 (stereo not drawn) | 21.5 |
| O=C(c1ccnn1-c1ccc2ccccn12)N1CCCC1 | 30.3 |
| CSc1ccc(OCCN2CCC(n3cncn3)CC2)cc1 | 27.6 |
| O=C(NC1CCN(c2ccc(-c3ccccc3F)nn2)C1)c1ccc[nH]1 (stereo not drawn) | 12.4 |
| COc1ccc(-c2n[nH]cc2CN(C)Cc2ccoc2)c(F)c1 | -25.8 |
| Cc1nc(C)n(C2CCCN(C(=O)c3c(C)nn4cccnc34)C2)n1 (stereo not drawn) | 26.4 |
| CC(C)NC(=O)N1CCC2(CCC(=O)N2CCN2CCCC2)CC1 | 5.04 |
| COCC(=O)N1CCN(C)C(=O)C(Cc2ccccc2-c2cccs2)C1 (stereo not drawn) | -20.6 |
| Fc1ccc(CN2CCOC[C@H](Oc3cccnc3)C2)cc1 | 38.1 |
| Cc1nn(Cc2ccc(C(=O)NC3CCS(=O)(=O)C3)cc2)c(C)c1Br (stereo not drawn) | 7.3 |
| CN(C)CCNC(=O)CCn1ncc2c(Cl)cccc21 | 55.7 |
| CCc1noc(CN2CCN(C(=O)Cc3ccc(F)cc3)CC2)n1 | 52.4 |
| COc1ccc(CNC(C)c2ccc(Cl)cc2)c(OC)c1OC (stereo not drawn) | 56 |
| CSc1ccccc1C(C(=O)O)N1CCN(Cc2ccccn2)CC1 (stereo not drawn) | 33.5 |
| COCC(=O)N1CCCC(Cc2cnc(-c3c(C)n[nH]c3C)cn2)C1 (stereo not drawn) | -29.8 |
| c1cc(CCN2CCN(c3ccc4nncn4n3)CC2)ccn1 | -33.7 |
| COCC(c1cccc(C(F)(F)F)c1)N(C)C(=O)c1ccco1 (stereo not drawn) | 48.45 |
| CS(=O)(=O)c1cccc(C(N)c2ccc(F)c(F)c2)c1 (stereo not drawn) | -15 |
| CC(=O)N1CCC(c2cnc(-c3c(C)n[nH]c3C)cn2)CC1 | 49.6 |

| SMILES | INHIBITION [%] |
| --- | --- |
| CC(C)(C)NC(=O)NC(=O)CN1C=Nc2ccccc2S1(=O)=O | 44.3 |
| CC1CN(CCC(=O)NCCc2cccnc2)Cc2ccccc2O1 (stereo not drawn) | 26.1 |
| Cc1ccc(CN2Cc3ccccc3OC3(CCC(CO)CC3)C2)s1 (stereo not drawn) | 67.9 |
| CCSc1ccc(C(=O)N2CCCC2C(=O)N2CCOCC2)cn1 (stereo not drawn) | 23.6 |
| O=C(CCCc1cn[nH]c1)N1C[C@@H](CN2CCOCC2)[C@@H](CO)C1 | 2.3 |
| CN(C(=O)CN1CCCc2cc(F)cc(F)c21)c1ccccc1 | 43.9 |
| CC(=O)c1cccc(NC(=O)CN2CCCCC2C2OCCO2)c1 (stereo not drawn) | 1.81 |
| Cn1ccc(CN2CCC(CO)CC2)cc1=O | -10.8 |
| O=C(CC1CC1)N1C[C@@H]2CCN(c3cccnc3)C[C@@H]2C1 | 19.8 |
| CC(=O)N1CCC(c2nccnc2C)CC1 | -16.1 |
| Cc1ccsc1C(=O)N1CCC2(CC1)C(=O)N(C)CCN2CC1CC1 | 4.08 |
| Cn1cc(CN2CC[C@H]3OCC[C@@H](C(=O)Nc4cnccn4)[C@@H]3C2)cn1 | 38.5 |
| CCc1cc(N(C)Cc2noc(CC(C)C)n2)ncn1 | 57.6 |
| CCNC(=O)[C@@H]1C[C@H](N)CN1C(=O)c1cccc(CCC(C)(C)O)c1 | 17.5 |
| c1cnc(N2C[C@H](OCC3CCOCC3)[C@H]3COC[C@H]32)nc1 | 68.9 |
| Cc1ccc(NC(=O)c2cc3c(=O)n(C)c(=O)n(C)c3nc2C)cc1Cl | -6.83 |
| CC(=O)NCC(=O)N1CCOC2(CCCN(c3ccc(C)nn3)C2)C1 (stereo not drawn) | 8.74 |
| O=C(NCC1(O)CCCC1)c1ccc2nsnc2c1 | -47 |
| CCC(=O)CNC(=O)CCn1nc2ccccn2c1=O | 69.8 |
| CN(Cc1ccsc1)C(=O)Nc1ccc(N(C)C)nc1 | 33.8 |
| Cc1cnc(-c2cccc(-c3ccn(CCCO)n3)c2)nc1N(C)C | 26.8 |
| O=C(CCCN1C(=O)CCC1=O)NCC1(c2ccccc2)CCC1 | -9.37 |
| OCC1CCCCN1CCn1ccnc1-c1nc2ccccc2[nH]1 (stereo not drawn) | 38.8 |

| SMILES | INHIBITION [%] |
| --- | --- |
| O=C(COC1CCCC1)NC(C(=O)Nc1cc[nH]n1)c1ccccc1 (stereo not drawn) | 62.6 |
| CC(C)COCc1cncc2c1CCN(C(=O)c1cscn1)C2 | 18.6 |
| CN(C)[C@@H]1CO[C@H](CNC(=O)Nc2ccccc2)[C@H]1O | 11.6 |
| CNC(=O)c1nc2c(s1)CCN(C(=O)c1ccccc1)CC2 | 1.9 |
| CCCn1c(N2CCCCC2)nc2c(C)nn(C)c2c1=O | 35.9 |
| CC1CCCN(Cc2c(C3CC3)[nH]c3ncccc23)C1 (stereo not drawn) | 19.6 |
| Cc1csc(NC(=O)CN2CCc3c(nc(C4CC4)n3C)C2)n1 | 67.4 |
| CC(=O)NCCNC(=O)c1nc(C2CC2)n(-c2ccccc2Cl)n1 | 8.46 |
| CCC(C)(N)c1nc(=O)c(C(C)C)c(C)[nH]1 (stereo not drawn) | 24.8 |
| COc1ccc(CN(CC2CCCO2)c2nc3c(s2)c(C)nn3C)cc1 (stereo not drawn) | 87.1 |
| Clc1ccc(-c2nc(CN3CCCC3Cn3cncn3)co2)cc1 (stereo not drawn) | -24.2 |
| COCCC(Cc1cccc(Br)c1)C(=O)NCC(N)=O (stereo not drawn) | 12.3 |
| CCOC(=O)C1(Cc2cccc(OC)c2)CCN(Cc2ncc[nH]2)CC1 | 57.6 |
| CC(C)CCN1CCc2nc(N3CCOCC3)nc(NC(C)C)c2C1 | 70.2 |
| CCCc1n[nH]c(C2CN(C(=O)c3cc4c(s3)CCC4)CCO2)n1 (stereo not drawn) | 33.8 |
| CCc1cnc(CN2CCC(N(C)Cc3noc(C)n3)C2)o1 (stereo not drawn) | 13.6 |
| CCn1cc(CN2CCC(N3CCC(O)CC3)CC2)cc1C#N | 64.9 |
| Cc1nnc(SC2CCc3ccccc3NC2=O)n1C (stereo not drawn) | 38.1 |
| COCCn1c2c(ccc1=O)CC(NCc1cnn(C)c1)CC2 (stereo not drawn) | 55.7 |
| CSCc1noc(CNC(=O)C2CCN(C(=O)C3CC3)CC2)n1 | 23 |
| Cc1cc(N2CCC3(CCCN(CCO)C3=O)C2)nc2ccccc12 (stereo not drawn) | 57.2 |
| Cc1ccc(C(O)CNC(=O)Nc2cc(C)nn2C)cc1 (stereo not drawn) | -11.735 |
| O=C(NC1CCCC1)[C@H]1C[C@H]2OCC[C@H]2N(Cc2ccoc2)C1 | -1.55 |

| SMILES | INHIBITION [%] |
| --- | --- |
| CN(C)Cc1cc(C2CCN(C(=O)C3CCCNC3)CC2)nn1C (stereo not drawn) | 27.2 |
| O=C1NC2(CCNCC2)CC1c1ccccc1 (stereo not drawn) | 49.7 |
| Cc1noc(OCCOc2cccc(C#N)c2)n1 | 10.7 |
| OCc1nnc2n1CCN(c1cnccn1)C2 | 28.5 |
| c1c(CN2CCOCC2)nc2n1CCN(CC1CC1)C2 | 23.6 |
| Cn1cc(CN2CC[C@H]3O[C@H](C(=O)NC4CC4)CC[C@H]32)c2ccccc21 | 66.8 |
| Cc1ccn(-c2ccnc(N3CCN(c4ncccn4)CC3)n2)n1 | 44.9 |
| O=C(CCc1cccc(Cl)c1)NS(=O)(=O)Cc1ccon1 | 35.1 |
| COc1ccc(C(=O)Nc2cccc(SC)c2)c(OC)n1 | -138 |
| Cc1cc(-c2nn(C)c(Cl)c2CN2CCOC(C(=O)O)C2)no1 (stereo not drawn) | 17.6 |
| CN1CCC(N(C)C(=O)CSc2ccc(F)c(F)c2)C1=O (stereo not drawn) | -0.897 |
| O=C(CC1CC1)N1Cc2nccn2CC(Cn2ncccc2=O)C1 (stereo not drawn) | -13.2 |
| CCC(C)(N)c1nc(=O)c(C)c(C)[nH]1 (stereo not drawn) | 43.6 |
| CC(=O)N1Cc2ccccc2C[C@H]1C(=O)N(C)Cc1ccccn1 | 40.7 |
| CC(C)NC(=O)c1cc(Br)c2c(c1)OCCO2 | -48.4 |
| C[C@@H]1CN(Cc2nc(C(N)=O)no2)CC[C@@]1(O)C1CCOCC1 | 59.1 |
| COc1ccccc1CN(Cc1cccnc1)CC1CCCO1 (stereo not drawn) | 42.6 |
| CN1CCN(c2ncc3c(=O)n(Cc4ccco4)ccc3n2)CC1 | 41.3 |
| Cc1cnc2c(S(=O)(=O)NCC3CCOC3)cccc2c1 (stereo not drawn) | 3.15 |
| CCN(C(=O)COc1nc(Cc2ccc(F)cc2)no1)C1CC1 | -50.7 |
| O=C(NCc1cccc(F)c1)Nc1ccn(CCN2CCOCC2)n1 | 40.5 |
| CCCn1cc(-c2ccnc(NC3CCCc4ccccc43)n2)c(C)n1 (stereo not drawn) | 72.3 |
| CC(C)[C@@H]1CN(CCOc2ccc(Cl)cc2)C[C@H]1NS(C)(=O)=O | 14.6 |

| SMILES | INHIBITION [%] |
| --- | --- |
| COc1ccc(C(C)Nc2ncnc3c2NC(=O)CN3)cc1 (stereo not drawn) | 8.49 |
| CN(C)CC1CN(c2ncnc3ccsc23)CCO1 (stereo not drawn) | 30.8 |
| O=C(c1cnccn1)N1CCN2C[C@H](Oc3cccc(F)c3)C[C@H]2C1 | 47.5 |
| Cc1ccc(C(=O)N2C[C@H]3CCC[C@@]3(COc3ccccn3)C2)nc1 | -10.2 |
| O=C(CCc1nc2cccnc2[nH]1)NCc1ccncc1 | -0.532 |
| O=C1CCCN1CCCC(=O)N1CCCC(Cc2cccnc2)C1 (stereo not drawn) | 41.2 |
| CCCC(=O)N(C)c1cc(C#N)c2ccccc2n1 | -31.7 |
| c1cc(-c2ccc3c(c2)CCC32CCN(c3nncs3)CC2)ccn1 | 62.8 |
| CC(C)CNC(=O)[C@H]1CCS(=O)(=O)[C@@H]2CN(Cc3ccc(F)cc3)C[C@H]12 | -0.371 |
| COc1c(CNCC(O)c2ccccc2)c(C(C)C)nn1C (stereo not drawn) | 3.73 |
| CC(=O)c1cc2ncc(C(=O)NC3CCCC3)cc2[nH]1 | 8.52 |
| Cc1nn(C)c(C)c1NC(=O)CCn1ncc2ccccc21 | 35.8 |
| CCC(NC(=O)CCCN1CCCCC1)c1cn2cccnc2n1 (stereo not drawn) | 37.7 |
| CCC(NC(=O)NCc1cccc(N(C)C)n1)c1nccs1 (stereo not drawn) | 67.4 |
| Cc1cc(=O)[nH]c(-n2nc(C)c(CCC(=O)NCC(C)C)c2C)n1 | 11.3 |
| CNc1cc2c(nn1)CCN(C(=O)c1cc(C)no1)C2 | -65.3 |
| CC[C@@H]1N(Cc2ccoc2)CCC[C@]12CCC(=O)N2CCOC | -11.2 |
| Cc1cncc(C2CCN(Cc3cnc(C)nc3)CC2)n1 | 36.44 |
| CC(c1nnc(-c2cccs2)o1)N1CCc2cncnc2C1 (stereo not drawn) | -18.5 |
| CCOCCNC(=O)C1CCC(=O)N(CCc2ccc(Cl)cc2)C1 (stereo not drawn) | 42.5 |
| CCOCC(=O)N1CCOCC2(CCN(c3ncccn3)C2)C1 (stereo not drawn) | 14.5 |
